Assay results taken from ChEMBL document CHEMBL4513146, “CO-ADD screening of Karazin Kharkiv National University (Ukraine) compounds”.
Results with a measured potency or affinity are listed apart.

Tests used:
Staphylococcus aureus = details: Concentration 32 ug.mL-1;; ASSAY_TEST Inhibition of Bacterial Growth; detection method Absorption (OD600); MEDIA CAMHB; plate type 384well; NBS; CORNING #3640; time 18 hr
Escherichia coli = details: Concentration 32 ug.mL-1;; ASSAY_TEST Inhibition of Bacterial Growth; detection method Absorption (OD600); MEDIA CAMHB; plate type 384well; NBS; CORNING #3640; time 18 hr

| SMILES | Inhibition (Staphylococcus aureus) | Inhibition (Escherichia coli) |
| --- | --- | --- |
| COc1ccc(-c2cc3c4nn(CC(=O)Nc5ccc(C)cc5)c(=O)n4ccn3n2)cc1 | -0.62% | 1.25% |
| Cc1[nH]c2ccccc2c1C(=O)CSc1nnc2c(=O)n(-c3ccc(Br)cc3)ccn12 | -0.76% | -11.28% |
| COc1cccc(CN(c2ccc(C(C)C)cc2)S(=O)(=O)c2cccn3cnnc23)c1 | 7.94% | -1.44% |
| CCOc1ccc(-n2ccn3c(SCC(=O)c4ccc(OC)c(OC)c4)nnc3c2=O)cc1 | 21.02% | 1.32% |
| Cc1nnc2c(=O)n(CC(=O)Nc3ccc(Cl)cc3)c3ccccc3n12 | 6.71% | 2.85% |
| CCOc1ccccc1NC(=O)Cn1c(=O)c2nnc(C(C)C)n2c2ccccc21 | 15.38% | 5% |
| CCC(Sc1nnc2c(=O)n(-c3cccc(OC)c3)ccn12)C(=O)Nc1cc(OC)ccc1OC (configuration not stated) | -1.04% | -13.69% |
| CCOc1ccc(-n2ccn3c(SCC(=O)c4cccc(OC)c4)nnc3c2=O)cc1 | 10.49% | -5.2% |
| C=Cc1ccc(CN(c2ccc(F)cc2)S(=O)(=O)c2ccc3nnc(C)n3c2)cc1 | -1.19% | -7.93% |
| Cc1cccc(NC(=O)c2ccc3nn(CC(=O)N4CCc5ccccc5C4)c(=O)n3c2)c1 | -5.11% | -8.84% |
| O=C(Cn1nc2nc(Nc3ccc(F)cc3)ccn2c1=O)N1CCOCC1 | 9.39% | -3.26% |
| CCCCOc1ccc(-c2cc3c4nnc(SCC(=O)N(CC)c5ccccc5)n4ccn3n2)cc1 | 7.98% | -2.57% |
| Cc1cccc(C)c1NC(=O)Cn1nc2c(Sc3ccccc3)nccn2c1=O | -0.19% | -13.17% |
| COc1ccc(OC)c(NC(=O)Cn2nc3ccc(-c4ccc(Cl)cc4)nn3c2=O)c1 | 10.25% | -2.3% |
| CC(=O)c1ccc(NC(=O)Cn2nc3c(SC4CCCCC4)nccn3c2=O)cc1 | 3.51% | -2.6% |
| COc1ccc(N2CCN(C(=O)Cn3nc4c(Oc5ccc(C)cc5)nccn4c3=O)CC2)cc1 | 4.51% | -5.74% |
| COc1cccc(CN(c2ccc(F)cc2)S(=O)(=O)c2ccc3nnc(C)n3c2)c1 | -1.25% | -6.02% |
| CCOC(=O)c1ccc(NC(=O)CSc2nc3ccccc3n3c(C(C)C)nnc23)cc1 | -3.17% | -9.79% |
| O=C(Cn1nc2c(SC3CCCCC3)nccn2c1=O)Nc1ccc(Cl)cc1F | 4.94% | -2.75% |
| Cc1cc(C)cc(N(Cc2ccc(Cl)cc2)S(=O)(=O)c2cccn3c(C)nnc23)c1 | 9.89% | -11.68% |
| COc1cc(NC(=O)Cn2nc3n(CCc4ccccc4)c(=O)c4ccccc4n3c2=O)cc(OC)c1 | 8.09% | -2.27% |
| COc1ccccc1NC(=O)Cn1nc2c(SCc3ccc(Cl)cc3)nccn2c1=O | 2.82% | -8% |
| CCOc1ccc(-n2ccn3c(SCC(=O)Nc4ccc(C)c(C)c4)nnc3c2=O)cc1 | -4.99% | -21.19% |
| CCc1ccc(NC(=O)Cn2c(=O)c3nnc(C(C)C)n3c3ccccc32)cc1 | 6.08% | 6.05% |

| SMILES | Inhibition (Staphylococcus aureus) | Inhibition (Escherichia coli) |
| --- | --- | --- |
| COc1ccccc1-n1ccn2c(SCC(=O)NCc3ccc(Cl)cc3)nnc2c1=O | 12.53% | -3.51% |
| CCc1ccccc1NC(=O)CSc1nnc2c(=O)n(-c3ccccc3)ccn12 | 10.95% | -0.17% |
| COc1cccc(-n2ccn3c(SCc4ccc(C)cc4)nnc3c2=O)c1 | 8.11% | -4.39% |
| CC(C)Cn1c(=O)c2sccc2n2c(=O)n(CC(N)=O)nc12 | -15.52% | -14.55% |
| CCOc1ccccc1NC(=O)Cn1nc2c(Sc3cccc(C)c3)nccn2c1=O | 3.15% | -1.9% |
| COc1cccc(CSc2nnc3c(=O)n(-c4ccc(Br)cc4)ccn23)c1 | 20.73% | -1.68% |
| Cc1ccccc1Cn1nc2ccc(-c3ccccc3)nn2c1=O | 10.41% | 1.97% |
| COc1cc(-c2nnc3c(=O)n(Cc4ccc(Cl)cc4)ccn23)cc(OC)c1OC | 11.84% | -0.28% |
| CC(C)c1ccc(Oc2nc3ccccc3n3c(=O)n(CC(=O)Nc4ccc5c(c4)OCO5)nc23)cc1 | 7.37% | 4.92% |
| Cc1nnc2c(S(=O)(=O)N(Cc3ccccc3F)c3cc(F)cc(F)c3)cccn12 | -8.28% | 2.33% |
| Cc1ccc(-c2ccc3nn(CC(=O)N4CCN(c5ccc(F)cc5)CC4)c(=O)n3n2)cc1C | -6.93% | -8.27% |
| Cc1nnc2c(S(=O)(=O)N(Cc3ccc(F)cc3)c3ccc(C(C)C)cc3)cccn12 | -0.08% | -8.42% |
| COc1ccc(N(Cc2cccc(Cl)c2)S(=O)(=O)c2ccc3nnc(C)n3c2)cc1 | 13.9% | 0.81% |
| CCc1nnc2c(SCC(=O)Nc3ccc(OC)c(Cl)c3)nc3ccccc3n12 | 9.23% | 5.47% |
| Cc1ccc(Oc2nccn3c(=O)n(CC(=O)Nc4ccccc4F)nc23)cc1 | 4.19% | -1.2% |
| CCOc1ccc(-c2nc(CSc3nc4ccccc4n4c(C)nnc34)c(C)o2)cc1 | 7.53% | 1.84% |
| Cc1cc2nn(CC(=O)NC3CCCCC3)c(=O)n2c(Nc2ccc(F)c(C)c2)n1 | 11.08% | 0.19% |
| COc1cccc(CN(c2cc(F)cc(F)c2)S(=O)(=O)c2ccc3nnc(C)n3c2)c1 | 7.94% | -9.84% |
| COc1ccc(-c2cc3c4nnc(SCC(=O)Nc5ccccc5Cl)n4ccn3n2)cc1 | -12.96% | -8.41% |
| Cc1nnc2c(SCC(=O)Nc3ccc(Br)cc3F)nc3ccccc3n12 | 1.94% | -10.05% |
| COc1ccc(NC(=O)c2ccc3nn(CC(=O)Nc4ccc(C(C)=O)cc4)c(=O)n3c2)cc1 | 15.44% | -1.93% |
| COc1ccccc1-n1ccn2c(SCc3ccc(C)cc3)nnc2c1=O | 4.53% | -10.18% |
| Cc1ccccc1Oc1nccn2c(=O)n(CC(=O)Nc3ccc(C#N)cc3)nc12 | 8.67% | -0.39% |
| CC(C)c1nnc2c(SCC(=O)Nc3ccc(Br)cc3)nc3ccccc3n12 | 1.25% | 1.75% |

| SMILES | Inhibition (Staphylococcus aureus) | Inhibition (Escherichia coli) |
| --- | --- | --- |
| CCOc1ccc(-n2ccn3c(SCC(=O)c4cccc(Cl)c4)nnc3c2=O)cc1 | 18.89% | 0.66% |
| CCC(Sc1nnc2c(=O)n(-c3cccc(OC)c3)ccn12)C(=O)Nc1ccccc1C (configuration not stated) | -3.13% | -2.17% |
| O=C(Cn1nc2c(N3CCOCC3)nccn2c1=O)Nc1ccc(Br)cc1F | 13.39% | 2.9% |
| O=C(CSc1nnc2c(=O)n(-c3ccccc3)ccn12)Nc1ccccc1F | 8.41% | 1.53% |
| Cc1ccc(-c2ccc3nnc(CCC(=O)NCc4ccc(C(C)C)cc4)n3n2)cc1C | 2.18% | -3.19% |
| CCOc1ccc(-n2ccn3c(SCC(=O)Nc4cc(OC)cc(OC)c4)nnc3c2=O)cc1 | 7.49% | -3.15% |
| CCc1ccccc1NC(=O)Cn1nc2c(Sc3ccc(C)cc3C)nccn2c1=O | 1.94% | -4.21% |
| Cc1ccc(NC(=O)CSc2nc3ccccc3n3c(C)nnc23)cc1C | -20.91% | -12.4% |
| CCOc1ccc(-n2ccn3c(SC(CC)C(=O)Nc4cc(F)ccc4F)nnc3c2=O)cc1 (configuration not stated) | 7.7% | -0.34% |
| CCc1cccc(NC(=O)Cn2nc3c(SCc4ccc(Cl)cc4)nccn3c2=O)c1 | -8.25% | -12.19% |
| O=C(NCc1ccccc1)c1ccc2nn(CC(=O)N3CCN(c4ccccc4)CC3)c(=O)n2c1 | 4.31% | -4.36% |
| CCc1nnc2ccc(S(=O)(=O)N(Cc3cccc(OC)c3)c3cccc(F)c3)cn12 | -0.28% | -5.95% |
| Cc1c(Cl)cccc1-n1ccn2c(=O)n(Cc3ccc(F)cc3)nc2c1=O | 2.79% | -11.88% |
| Cc1cccc(N(Cc2cccc(F)c2)S(=O)(=O)c2cccn3c(C)nnc23)c1 | 20.9% | -1.19% |
| CCOc1ccc(NC(=O)Cn2nc3c(SCc4ccc(Cl)cc4)nccn3c2=O)cc1 | -1.92% | -9.96% |
| COC(=O)c1ccc(CN(c2cccc(C)c2)S(=O)(=O)c2cccn3c(C)nnc23)o1 | 5.77% | -6.24% |
| Cc1ccc(C)c(NC(=O)Cn2nc3c4cc(-c5ccc(C)c(C)c5)nn4ccn3c2=O)c1 | 4.52% | -6.72% |
| Cc1ccc(NC(=O)Cn2nc3c(Sc4cccc(F)c4)nccn3c2=O)cc1F | 12.19% | 1.14% |
| Cc1cccc(N(Cc2ccc(F)cc2)S(=O)(=O)c2cccn3c(C)nnc23)c1 | 15.38% | -0.37% |
| Cc1cc(C)cc(NC(=O)Cn2nc3c4cc(-c5ccc(C)c(C)c5)nn4ccn3c2=O)c1 | 5.77% | -4.98% |
| COc1cccc(Oc2nccn3c(=O)n(CC(=O)Nc4ccc(C(C)C)cc4)nc23)c1 | -2.58% | -7.16% |
| CCCNC(=O)CSc1nnc2c(=O)n(-c3ccc(F)cc3)ccn12 | -5.35% | -1% |
| COc1cccc(NC(=O)Cn2nc3ccc(-c4ccc(C)c(C)c4)nn3c2=O)c1 | -14.65% | -17.62% |
